Results taken from PubChem BioAssay.
Calls of active or inactive are those of the source.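 How the source made its calls, unless noted: active means compound raises GLP1 secretion from the human gut endocrine cells, with no numeric limit stated; inactive means the rest.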

Key:
[1] = Wnt pathway potentiators raising nuclear beta-catenin – imaging, WNT3A-conditioned medium, mouse C2C12, NPC library, primary screen (AID 1117326; in the data active means nuclear beta-catenin stimulation mostly above about 4.2%, no sharp cut-off; inactive means mostly below about 10%; further: reference of the scale not given here); details: stronger effect = higher value
[2] = stimulators of insulin release from INS-1E, primary screen, cell-based, 5 mM glucose, NPC library (AID 1117329;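 active means compound raises insulin release from rat beta cells at 5 mM glucose, no numeric limit stated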; further: reference of the scale not given here); details: rat INS-1E insulin secretion, at 10 µM, stronger effect = higher value
[3] = growth inhibition of GSK3B-pretreated HCT116 cells – cell-based, CellTiter-Glo, 0.2 to 20 µM (AID 1117336;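 active means compounds lowering colon cancer cell viability after pretreatment blocking the GSK3B kinase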); details: HCT116 viability after GSK3B inhibitor, at 20 µM, stronger effect = higher value
[4] = inhibition of endothelial tube formation, primary screen, imaging, VEGF stimulated, CD31 staining, tube area, NPC library (AID 1117340;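 active means compound that reduces growth-factor-driven endothelial tube area in a mixed cell culture, no cutoff stated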); details: VEGF-stimulated ADSC/ECFC co-culture, at 10 µM, stronger effect = higher value
[5] = GLP1 release stimulators, primary, NCI-H716, NPC library (AID 1117341); details: NCI-H716 cells, at 10 µM, stronger effect = higher value; further: reference of the scale not given here
[6] = HCT116 colon cancer cell growth inhibition, primary screen, CellTiter-Glo luminescence, NPC library (AID 1117342;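 active means compounds that lower survival of HCT116 colon cancer cells in the luminescence readout, no numeric limit stated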); details: at 20 µM (top of the series)
[7] = reduced SW480 viability measured with CellTiter-Glo, NPC library, primary (AID 1117343;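 active means compounds that lower viability of the colon cancer cells in the luminescence readout, with no numeric limit stated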); details: CellTiter-Glo luminescence; at 20 µM (top of the series)
[8] = NPC library primary testing for decreased DLD-1 cell viability via CellTiter-Glo (AID 1117346;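 active means compounds that lower survival of DLD-1 colon cancer cells in the luminescence readout, no cutoff given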); details: DLD-1 viability, CellTiter-Glo luminescence; at 20 µM (top of the series)

Compound | nuclear beta-catenin stimulation ([1]; at 10 µM) | nuclear beta-catenin stimulation ([1]; stimulation, at 2 µM) [%] | insulin secretion stimulation [2] | viability decrease [3] | tube area decrease [4] | GLP1 secretion stimulation [5] | inhibition of viability [6] | viability decrease (inhibition) [7] | viability decrease (inhibition) [8]
CCC(C(=O)OCCN(CC)CC)c1ccccc1 (stereo unspecified) | 1.2% (inactive) | -0.6 | 1.3% (inactive) | -8.4% (inactive) | -11.9% (inactive) | -2.1% (inactive) | -0.3% (inactive) | 4.5% (active) | -11.1% (inactive)
CC(=O)CCC(=O)O | -1.6% (inactive) | -1.3 | 2% (inactive) | -4.6% (inactive) | 0.2% (inactive) | -2.2% (inactive) | -6.13% (inactive) | 20% (inactive) | -8.6% (inactive)
COc1ccc(S(=O)(=O)Nc2nnc(CC(C)C)s2)cc1 | -0.3% (inactive) | -0.5 | 5.1% (inactive) | -9.2% (inactive) | -5.8% (inactive) | -1.9% (inactive) | -18.3% (inactive) | 13.7% (inactive) | -19.8% (inactive)
COC(=O)C(CN)c1c[nH]c2ccc(OC)cc12 (stereo unspecified) | -2.2% (inactive) | -1 | 2.3% (inactive) | -18.2% (inactive) | 5.7% (inactive) | 7.7% (inactive) | 8.5% (inactive) | 19.4% (inactive) | 16.7% (inactive)
CC(C)(C)c1ccc2c(S(=O)(=O)O)c(C(C)(C)C)ccc2c1 | -2.9% (inactive) | -1.4 | 0.3% (inactive) | -22% (inactive) | -2.7% (inactive) | 1% (inactive) | -18.9% (inactive) | 9% (inactive) | -14.4% (inactive)
CC1(S(=O)(=O)O)CC(=O)c2ccccc2C1=O (stereo unspecified) | 30.3% (inactive) | -0.2 | -0.7% (inactive) | 98.8% (active) | 54.7% (active) | 1.2% (inactive) | 99.2% (active) | 102% (active) | 102% (active)
O=C(CS)Nc1ccccc1 | 0.5% (inactive) | -0.2 | 6.4% (inactive) | -38.2% (inactive) | 4.3% (inactive) | -2.3% (inactive) | -19.3% (inactive) | -2.4% (inactive) | -12.9% (inactive)
Cc1cc(O)c(C(C)C)cc1Cl | -0.5% (inactive) | 1.2 | -0.9% (inactive) | 36.1% (inactive) | -10.5% (inactive) | 29.3% (active) | -9.5% (inactive) | 22% (inactive) | 19.5% (inactive)
O=C(O)c1ccccc1NCCc1ccccc1 | 1.2% (inactive) | 2.5 | 0.15% (inactive) | 42.9% (inactive) | 22.2% (inactive) | 1.4% (inactive) | 26.7% (inactive) | 50.6% (active) | -1.8% (inactive)
COC(=O)c1cc(Cl)ccc1NS(=O)(=O)C(F)(F)F | -1.2% (inactive) | -1.2 | 1.8% (inactive) | 17.5% (inactive) | -6.9% (inactive) | -0.4% (inactive) | 8.93% (inactive) | 30.2% (inactive) | -4.9% (inactive)
NS(=O)(=O)c1cc(-c2nn[nH]n2)c(NCc2cccs2)cc1Cl | -3% (inactive) | -0.1 | 6.5% (inactive) | -3% (inactive) | -8.2% (inactive) | -0.2% (inactive) | -19.7% (inactive) | 2.3% (inactive) | -10.7% (inactive)
COC(=O)C1=C(C)NC(COC(N)=O)=C(C(=O)OC(C)C)C1c1cccc(Cl)c1Cl (stereo unspecified) | 35.5% (inactive) | 0.7 | 8.1% (inactive) | 94.6% (active) | 23.2% (inactive) | 0.3% (inactive) | 99.8% (active) | 123% (active) | 68.5% (active)
O=S1(=O)OC(c2ccc(O)cc2)(c2ccc(O)cc2)c2ccccc21 | 0.1% (inactive) | -1.3 | 0.55% (inactive) | 12.4% (inactive) | 2.5% (inactive) | -0.4% (inactive) | 38.7% (inactive) | -9.3% (inactive) | 42.9% (inactive)
Cc1ncc(COP(=O)(O)O)c(C=O)c1O | -1.1% (inactive) | -0.2 | -0.8% (inactive) | 9.5% (inactive) | -0.4% (inactive) | -1.1% (inactive) | 4.63% (inactive) | -1.4% (inactive) | 3.4% (inactive)
